# Hit rate of the full screen: of about 390,000 compounds, about 17,000 (4.4%) were called active. Not shown: some 8% with an inconclusive outcome. This is one part of a sample in which actives are shown more often than they occur. The call rests on the fitted dose curve; in most records, active means well fitted inhibition curve with a large enough effect; inconclusive means small, poorly fitted or top-dose-only effect; inactive means no such curve, though single readings can be large or run the other way.
# Biological target: Lysine-specific demethylase 4A (Homo sapiens) (UniProt O75164)
# Assay: qHTS Assay for Inhibitors of JMJD2A-Tudor Domain; further: nearly all actives have a fitted effect of over 50% in size
# Conditions: AlphaScreen JMJD2A-Tudor / H3K4me3 peptide binding; series mostly up to 114 µM; activity change, negative = inhibition: at the top concentration
# On the % scale 0 is the no-effect control and ±100 the full control effect; potency means the concentration at half of the fitted maximal effect.
# Sequence of Lysine-specific demethylase 4A (Homo sapiens) (O75164 whole entry, looked up, the tested form may be a part): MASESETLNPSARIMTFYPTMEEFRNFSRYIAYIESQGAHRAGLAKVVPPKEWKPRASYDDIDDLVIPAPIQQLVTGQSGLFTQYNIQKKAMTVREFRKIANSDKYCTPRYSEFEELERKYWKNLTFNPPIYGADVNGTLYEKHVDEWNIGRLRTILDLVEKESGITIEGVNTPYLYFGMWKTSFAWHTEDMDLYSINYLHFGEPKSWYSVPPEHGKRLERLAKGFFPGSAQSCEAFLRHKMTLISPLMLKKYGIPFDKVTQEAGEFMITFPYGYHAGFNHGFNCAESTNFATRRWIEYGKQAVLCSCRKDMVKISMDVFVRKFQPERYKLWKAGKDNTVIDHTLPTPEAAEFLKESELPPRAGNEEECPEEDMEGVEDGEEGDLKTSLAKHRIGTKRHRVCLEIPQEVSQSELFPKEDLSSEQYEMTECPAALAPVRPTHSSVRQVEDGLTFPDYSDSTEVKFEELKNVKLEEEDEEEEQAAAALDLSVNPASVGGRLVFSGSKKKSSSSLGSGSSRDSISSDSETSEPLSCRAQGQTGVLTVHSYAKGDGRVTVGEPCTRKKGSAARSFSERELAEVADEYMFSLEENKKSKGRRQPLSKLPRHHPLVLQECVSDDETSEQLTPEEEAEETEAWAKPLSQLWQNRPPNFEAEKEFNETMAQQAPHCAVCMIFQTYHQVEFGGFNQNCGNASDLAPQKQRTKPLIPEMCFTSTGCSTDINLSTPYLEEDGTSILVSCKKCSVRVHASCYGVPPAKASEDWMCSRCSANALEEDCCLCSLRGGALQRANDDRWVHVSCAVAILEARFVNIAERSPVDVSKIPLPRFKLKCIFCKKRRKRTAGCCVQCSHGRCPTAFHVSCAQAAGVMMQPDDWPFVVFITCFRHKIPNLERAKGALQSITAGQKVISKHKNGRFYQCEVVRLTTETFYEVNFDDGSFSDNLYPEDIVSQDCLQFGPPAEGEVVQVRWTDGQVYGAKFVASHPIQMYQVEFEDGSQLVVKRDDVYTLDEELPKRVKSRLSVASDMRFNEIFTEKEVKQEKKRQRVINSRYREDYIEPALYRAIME
Structure (SMILES),"activity change, negative = inhibition",Potency
COC1C(O)C(C)OC(OC2CCC3(C=O)C(CCC4C3CCC3(C)C(C5=CC(=O)OC5)CCC43O)C2)C1O (stereo not given),-1.36% (inactive),
COCc1cc(OC(=O)N(C)C)nc(-c2ccc(C)c(Cl)c2)n1,28.4% (inactive),
O=C1NC(=O)N(Cc2ccco2)C(=O)/C1=C\c1cccn1CCOc1ccccc1,-23.6% (inactive),
CC[N+](CC)(CC)CCCCCCCCCC[N+](CC)(CC)CC,-8.14% (inactive),
CCOC(=O)C1(Cc2ccc(Cl)cc2)CCN(C(C)CCn2cccn2)CC1 (stereo not given),-25.9% (inactive),
CCOc1ccc(CN(CCCl)CCCl)cc1C(=O)OC,,25.1 µM (active)
CC1C(=O)OC2CCN3CC=C(COC(=O)C(C)(O)C1(C)O)C23 (stereo not given),-9.52% (inactive),
COC(=O)C1=C(c2cc3ccccc3s2)C[C@@H]2CC[C@H]1N2C(=O)NCc1cccc2ccccc12,-13.7% (inactive),
COc1ccc(N=Cc2c(O)n(C)c(=O)[nH]c2=O)cc1,-10.2% (inactive),
O=C(COC(=O)c1ccccc1)Nc1ccc(Cl)cc1C(=O)c1ccccc1,6.97% (inactive),
Cc1ccc(N(C)C(=O)Oc2cccc3ccc(C)nc23)cc1,-1.27% (inactive),
Cc1nnc(NC(=O)c2cccn(Cc3cccc(F)c3)c2=O)s1,-13.6% (inactive),
O=C(N/N=C/c1c(O)n(C2CC2)c(=S)[nH]c1=O)c1ccccc1,,56.2 µM (active)
O=C(O)COc1ccccc1/C=C1\C(=O)NC(=O)N(CCC2=CCCCC2)C1=O,-0.699% (inactive),
COP(=O)(OC)C(NC(=O)c1ccc(C)cc1)C(Cl)(Cl)Cl (stereo not given),1.03% (inactive),
CCC(C)n1c(O)c(/C=N/Nc2nc3c(c(=O)n(C)c(=O)n3C)n2C)c(=O)[nH]c1=S (stereo not given),,79.4 µM (active)
COc1cccc(N2C(=O)NC(=O)/C(=C\c3ccc([N+](=O)[O-])s3)C2=O)c1,,35.5 µM (active)
COC(=O)C1=C(c2cccc(OCc3ccccc3)c2)C[C@@H]2CC[C@H]1N2C(=O)NCc1ccc(Br)cc1,-30.2% (inactive),
CCOC(=O)CC(SP1(=S)OCC2(CCCCO2)C(C2CCCCO2)O1)C(=O)OCC (stereo not given),14.5% (inactive),
O=C1C2(Cl)C3(Cl)C4(Cl)C(Cl)(Cl)C5(Cl)C3(Cl)C1(Cl)C5(Cl)C24Cl (stereo not given),,inactive
